Assay outcomes deposited in PubChem by several laboratories.
Hits are enriched below; roughly 4% of the tested compounds scored in any of these assays.
Rv3671c inh = inhibits the M. tuberculosis serine protease Rv3671c. P9WHR9. inhibition, % at 5.96 µM. hit rate 0.048% among 320,000. AID 2606; in the data active means inhibition above about 38%;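 further: extracellular domain of Rv3671c used as enzyme; 0% = enzyme with DMSO and 100% = no enzyme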
FBA Mtb inh = Mtb fructose-bisphosphate aldolase inhibition | P9WQA3 | purified M. tuberculosis FBA, fluorescence read-out | inhibition, % at 1 µM | hit rate 2.3% among 360,000 | AID 588726; in the data active means inhibition above about 27%;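 further: 0% = vehicle and 100% = reference inhibitor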
RecA intein inh = inhibitors of M. tuberculosis RecA intein splicing; AID 2221; hit rate 0.75% among 290,000; cell-free RecA intein splicing, fluorescence; P9WHJ3; inhibition, % (no concentration beside the values); in the data active means inhibition above about 30%;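 further: 0% = vehicle wells and 100% = reference inhibitor control wells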
Target sequence (P9WHJ3 whole entry, looked up): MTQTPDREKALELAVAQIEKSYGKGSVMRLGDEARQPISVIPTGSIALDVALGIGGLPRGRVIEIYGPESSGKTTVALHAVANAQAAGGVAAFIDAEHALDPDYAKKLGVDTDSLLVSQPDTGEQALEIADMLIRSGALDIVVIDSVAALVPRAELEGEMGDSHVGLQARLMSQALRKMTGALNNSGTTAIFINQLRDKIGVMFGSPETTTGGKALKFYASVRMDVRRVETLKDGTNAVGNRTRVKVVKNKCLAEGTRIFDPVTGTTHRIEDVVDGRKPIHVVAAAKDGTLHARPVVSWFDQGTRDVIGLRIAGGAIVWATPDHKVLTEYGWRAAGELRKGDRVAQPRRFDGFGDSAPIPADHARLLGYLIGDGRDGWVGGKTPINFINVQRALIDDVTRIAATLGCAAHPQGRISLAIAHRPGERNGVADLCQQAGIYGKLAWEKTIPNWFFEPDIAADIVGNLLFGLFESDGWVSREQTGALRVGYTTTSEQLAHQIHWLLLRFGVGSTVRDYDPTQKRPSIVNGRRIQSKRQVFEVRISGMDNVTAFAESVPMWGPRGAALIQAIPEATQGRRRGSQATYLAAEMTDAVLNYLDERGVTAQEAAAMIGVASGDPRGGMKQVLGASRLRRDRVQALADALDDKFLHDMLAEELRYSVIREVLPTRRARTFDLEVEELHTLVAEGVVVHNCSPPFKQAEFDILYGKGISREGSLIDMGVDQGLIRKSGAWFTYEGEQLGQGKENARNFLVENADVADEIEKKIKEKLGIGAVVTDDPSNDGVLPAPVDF
Mtb UGM inh = blocks M. tuberculosis UGM enzyme. P9WIQ1. purified UGM, fluorescence polarization probe displacement. inhibition, % at 10 µM. hit rate 0.06% among 320,000; in the data active means inhibition above about 10%, passing the limit was not always enough
Mtb bLac sens = beta-lactam sensitization of Mtb H37Rv. M. tuberculosis H37Rv growth with meropenem, percent inhibition. inhibition, % at 25 µM. hit rate 0.27% among 330,000. AID 434955; call rule not given here;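 further: growth measured after seven days incubation then overnight dye step; 0% = bacteria only wells and 100% = bacteria with antibiotic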
GDH-TPI counter = counter-screen for M. tuberculosis FBA inhibitors: GDH-TPI coupled enzymes; GDH-TPI coupled enzyme counterscreen, NADH absorbance; inhibition, % at 4.8 µM; hit rate 1.2% among 360,000; AID 588335; in the data active means inhibition above about 30%;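 further: 0% = DMSO wells and 100% = wells lacking the enzyme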
Numbers without * were called inactive.

Results for CCS(=O)(=O)c1nc(S(=O)(=O)c2ccc(C)cc2)c(N2CCCC2)s1 ?
Rv3671c inh: 7; FBA Mtb inh: 0; RecA intein inh: -9; Mtb UGM inh: 3; Mtb bLac sens: -5; GDH-TPI counter: 34*

Results for Cc1cccc(C(=O)OCC(=O)c2csc(N3CCCCC3)n2)c1[N+](=O)[O-] ?
Rv3671c inh: -8; FBA Mtb inh: 1; Mtb UGM inh: -1; Mtb bLac sens: -7; GDH-TPI counter: 36*

What do the screens show for `COc1ccc(C(=O)Nc2nnc(S(=O)(=O)N3CCC(C)CC3)s2)cc1OC`?
Rv3671c inh: -1; FBA Mtb inh: 4; RecA intein inh: -5; Mtb UGM inh: -1; Mtb bLac sens: 1; GDH-TPI counter: 46*

Results for COc1ccc(/C=N/NC(=O)c2cccs2)c2ccccc12 ?
Rv3671c inh: -9; FBA Mtb inh: 1; Mtb UGM inh: 1; Mtb bLac sens: 61; GDH-TPI counter: 32*

How did COc1ccc(C(=O)Nc2nnc(S(=O)(=O)N3CCCCCC3)s2)cc1OC do in these assays?
Rv3671c inh: -12; FBA Mtb inh: 4; RecA intein inh: 0; Mtb UGM inh: 1; Mtb bLac sens: 7; GDH-TPI counter: 47*

What do the screens show for `CCNC(=O)C1(C)CCCN(C(=O)c2cccc(C)c2C)C1` (stereo not drawn)?
FBA Mtb inh: 3; GDH-TPI counter: 11

Results for O=C(O)c1cc(-c2cccc(Cl)c2)nc2nc(N3CCCCC3)sc12 ?
Rv3671c inh: -5; FBA Mtb inh: active; RecA intein inh: -9; Mtb UGM inh: 3; Mtb bLac sens: 3; GDH-TPI counter: 18

How did COc1ccc(C(C(=O)NC(C)(C)C)N(C(=O)CCC(=O)Nc2cc(C)on2)c2cccc(F)c2)cc1 (stereo not drawn) do in these assays?
Rv3671c inh: -1; FBA Mtb inh: 0; RecA intein inh: -1; Mtb UGM inh: -1; Mtb bLac sens: 2; GDH-TPI counter: -8

Results for CCN(CC)C(=O)c1cc2c(=O)n3ccccc3nc2s1 ?
Rv3671c inh: 2; FBA Mtb inh: 186*; RecA intein inh: -65; Mtb UGM inh: -2; Mtb bLac sens: -2; GDH-TPI counter: 24

How did O=c1nc(-c2ccccc2)c2ccccc2[nH]1 do in these assays?
Rv3671c inh: -3; FBA Mtb inh: 13; Mtb UGM inh: 4; Mtb bLac sens: -5; GDH-TPI counter: 11

What do the screens show for `COc1ccc(CCNc2oc(-c3cccc4ccccc34)nc2P(=O)(OC)OC)cc1OC`?
Rv3671c inh: 3; FBA Mtb inh: 188*; RecA intein inh: -7; Mtb UGM inh: -1; Mtb bLac sens: -3; GDH-TPI counter: 16

Results for Cc1ccc(F)cc1NC(=O)COC(=O)C1CCN(c2ccc(C(F)(F)F)cn2)CC1 ?
Rv3671c inh: 0; FBA Mtb inh: 1; Mtb UGM inh: 0; Mtb bLac sens: -9; GDH-TPI counter: -1

What do the screens show for `Cc1cc(N2CCN(Cc3nc(-c4ccc(Cl)cc4)oc3C)CC2)cc(C)n1`?
Rv3671c inh: -2; FBA Mtb inh: 4; RecA intein inh: 2; Mtb UGM inh: 1; Mtb bLac sens: 6; GDH-TPI counter: 8

Results for Cc1ccc(NC(=S)/C(C#N)=C2/Nc3ccccc3S2)cc1 ?
FBA Mtb inh: 0; GDH-TPI counter: 29

Results for COc1ccc(NC(=O)C2Cc3c(-c4ccc(NC(C)=O)cc4)ccnc3O2)cc1OC (stereo not drawn) ?
FBA Mtb inh: 4; GDH-TPI counter: 3

Results for O=c1ccc(-c2ccccc2)nn1Cc1ccc(F)cc1Cl ?
Rv3671c inh: -3; FBA Mtb inh: 2; RecA intein inh: 11; Mtb UGM inh: 1; Mtb bLac sens: 0; GDH-TPI counter: 6

What do the screens show for `Cc1ccc(-c2ccc(/C=C3\SC(N4CCOCC4)=NC3=O)o2)cc1`?
Rv3671c inh: -11; FBA Mtb inh: -9; RecA intein inh: -26; Mtb UGM inh: 1; Mtb bLac sens: 47; GDH-TPI counter: 2

How did CCOc1ccc2nc(-c3ccccc3)[nH]c2c1 do in these assays?
Rv3671c inh: 6; FBA Mtb inh: 189*; RecA intein inh: -3; Mtb UGM inh: -1; Mtb bLac sens: -1; GDH-TPI counter: 2

How did COc1ccc(-c2nc(-c3ccccc3)nc(N3CCN(C)CC3)c2C#N)cc1 do in these assays?
Rv3671c inh: 3; FBA Mtb inh: 38*; RecA intein inh: 1; Mtb UGM inh: -6; Mtb bLac sens: 95; GDH-TPI counter: 9

Results for CCN(CC)c1ccc(/C=N/NC(=O)CNC(=O)/C=C/c2ccco2)cc1 ?
Rv3671c inh: 11; FBA Mtb inh: 7; RecA intein inh: 1; Mtb UGM inh: 0; Mtb bLac sens: 14; GDH-TPI counter: 44*

Results for CC(OC(=O)c1ccc(S(C)(=O)=O)c([N+](=O)[O-])c1)C(=O)NC1C2CC3CC(C2)CC1C3 (stereo not drawn) ?
FBA Mtb inh: 1; GDH-TPI counter: 4

What do the screens show for `CCNC(=O)c1cc2c(=O)n3cccc(C)c3nc2n(CCc2ccccc2)c1=N`?
Rv3671c inh: -2; FBA Mtb inh: active; RecA intein inh: inactive; Mtb UGM inh: 8; Mtb bLac sens: 1; GDH-TPI counter: 9

How did CCOC(=O)c1cnc2ccc(C(=O)OC)cc2c1NCCCN1CCOCC1 do in these assays?
FBA Mtb inh: 19; RecA intein inh: -4; Mtb UGM inh: 1; Mtb bLac sens: 5; GDH-TPI counter: 53*

How did CCCCC[C@H](O)/C=C/[C@@H]1[C@@H](C/C=C\CCCC(=O)OC)[C@@H](O)C[C@H]1O do in these assays?
Rv3671c inh: 7; FBA Mtb inh: 0; RecA intein inh: 41*; Mtb UGM inh: -5; Mtb bLac sens: 7; GDH-TPI counter: -5

What do the screens show for `CC(=O)COc1ccc2c(C)c(C)c(=O)oc2c1`?
Rv3671c inh: 3; FBA Mtb inh: 131*; RecA intein inh: 1; Mtb UGM inh: 2; Mtb bLac sens: 32; GDH-TPI counter: 12

What do the screens show for `COc1ccc(C2CC(c3ccc(C(F)(F)F)cc3)=NN2c2ccc(S(N)(=O)=O)cc2)cc1` (stereo not drawn)?
FBA Mtb inh: 155*; GDH-TPI counter: 10

What do the screens show for `C=C(C)Cn1c2ccc(NC(=O)NCCc3ccccc3)cc2c(=O)n1C`?
FBA Mtb inh: 170*; GDH-TPI counter: -4

How did Cc1c(Cl)c(=O)oc2cc(OCC(=O)NCc3cccs3)ccc12 do in these assays?
Rv3671c inh: -13; FBA Mtb inh: 37*; Mtb UGM inh: 0; Mtb bLac sens: -9; GDH-TPI counter: 14

What do the screens show for `COc1cccc(-n2sc3c(c2=S)-c2cc(OC)ccc2NC3(C)C)c1`?
Rv3671c inh: 0; FBA Mtb inh: 1; RecA intein inh: -6; Mtb UGM inh: 1; Mtb bLac sens: -1; GDH-TPI counter: 7

Results for Cc1ccc(CN2CCNC(=O)C2CC(=O)NCCCn2nnc3ccccc32)cc1 (stereo not drawn) ?
FBA Mtb inh: -1; GDH-TPI counter: 9

Results for Cc1cc(N2CCOCC2)nc2ccc(NC(=O)C3CCC(C)CC3)cc12 (stereo not drawn) ?
Rv3671c inh: 1; FBA Mtb inh: 9; RecA intein inh: -1; Mtb UGM inh: 4; Mtb bLac sens: 44; GDH-TPI counter: 9
